Potency and outcome data for 14 compounds are collected here from PubChem BioAssay (NCATS).

In assay [1] the target is Ubiquitin carboxyl-terminal hydrolase 1 (Homo sapiens) (UniProt O94782). Briefly: Inhibitors of USP1/UAF1: Pilot qHTS (AID 504865). Further: nearly all actives have a fitted effect of over 35% in size. Further: potency means the concentration at half of the fitted maximal effect. Summed up:
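USP1/UAF1 complex at 1 nM preincubated 15 min at room temperature with compound, then Ub-Rho substrate added at 150 nM final. Fluorescence (480/540 nm) read kinetically in 50 mM HEPES pH 7.8, 0.5 mM EDTA, 1 mM TCEP, 0.1 mg/ml BSA, 0.01% Tween-20.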
(In general: Quantitative high-throughput screening tests each substance at several concentrations.)

The target in assay [2] is ATP-dependent 6-phosphofructokinase (Trypanosoma brucei brucei) (UniProt O15648). The assay can be described thus: qHTS Assay to Find Inhibitors of T. brucei phosphofructokinase: hit validation (AID 492961).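 Further: luminescence reports ADP formed as PFK phosphorylates fructose-6-phosphate with ATP; series mostly up to about 51 µM.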 Summed up: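 Reaction: 0.1 M triethanolamine pH 8.0, 5 mM MgCl2, F6P 0.5 mM, ATP 0.1 mM, PFK 1.25 nM, 45 min RT. Read-out: ADP-Glo luminescence. Analysis: concentration-response fits, classed by r2 and efficacy.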

Records with an inconclusive call do not appear. A call without a number means that no potency is given here. Activity calls are given as the source filed them. The call rests on the fitted dose curve; in most records, active means well fitted curve in the direction sought with a large enough effect; inconclusive means small, poorly fitted or top-dose-only effect, or another doubt; inactive means no such curve, though single readings can be large; an effect the other way counts as inactive or inconclusive.

ATP-dependent 6-phosphofructokinase (Trypanosoma brucei brucei), sequence (O15648 whole entry, looked up): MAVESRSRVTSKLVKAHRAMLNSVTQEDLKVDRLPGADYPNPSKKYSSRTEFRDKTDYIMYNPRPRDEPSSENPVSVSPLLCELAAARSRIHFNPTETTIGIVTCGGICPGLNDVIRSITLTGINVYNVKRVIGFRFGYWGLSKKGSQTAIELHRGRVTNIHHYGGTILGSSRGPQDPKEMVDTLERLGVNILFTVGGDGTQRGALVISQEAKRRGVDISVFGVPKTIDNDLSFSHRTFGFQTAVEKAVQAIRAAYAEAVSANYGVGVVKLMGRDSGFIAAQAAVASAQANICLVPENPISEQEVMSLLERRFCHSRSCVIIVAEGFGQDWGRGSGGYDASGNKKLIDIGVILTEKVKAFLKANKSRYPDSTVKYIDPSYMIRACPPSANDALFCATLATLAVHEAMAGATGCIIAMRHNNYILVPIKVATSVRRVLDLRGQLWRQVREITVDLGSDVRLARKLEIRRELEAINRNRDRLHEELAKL
Ubiquitin carboxyl-terminal hydrolase 1 (Homo sapiens), sequence (O94782 whole entry, looked up): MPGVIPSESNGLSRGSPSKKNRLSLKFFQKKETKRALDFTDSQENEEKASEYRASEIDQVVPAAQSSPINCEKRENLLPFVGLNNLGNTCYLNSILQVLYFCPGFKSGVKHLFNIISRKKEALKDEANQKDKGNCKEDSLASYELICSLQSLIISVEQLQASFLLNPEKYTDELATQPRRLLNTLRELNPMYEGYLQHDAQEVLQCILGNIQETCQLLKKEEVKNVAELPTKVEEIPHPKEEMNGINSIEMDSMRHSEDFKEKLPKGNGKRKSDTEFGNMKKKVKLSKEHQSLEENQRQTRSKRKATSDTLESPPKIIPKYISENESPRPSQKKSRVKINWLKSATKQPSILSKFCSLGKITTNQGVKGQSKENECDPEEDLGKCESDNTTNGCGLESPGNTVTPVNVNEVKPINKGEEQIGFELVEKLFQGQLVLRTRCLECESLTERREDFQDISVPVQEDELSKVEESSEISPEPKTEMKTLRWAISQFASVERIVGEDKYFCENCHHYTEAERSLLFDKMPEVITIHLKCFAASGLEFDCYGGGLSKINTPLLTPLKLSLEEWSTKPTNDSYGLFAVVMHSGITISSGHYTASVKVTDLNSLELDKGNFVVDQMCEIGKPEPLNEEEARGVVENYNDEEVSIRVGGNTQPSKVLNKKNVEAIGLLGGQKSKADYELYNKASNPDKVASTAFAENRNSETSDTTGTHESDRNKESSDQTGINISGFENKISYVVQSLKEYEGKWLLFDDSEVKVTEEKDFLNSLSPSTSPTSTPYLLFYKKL

Regarding `CC(C(=O)O)c1ccc(C(=O)c2cccs2)cc1` (stereo not given), the Potency entry in assay [1] is “inactive”.
With `S=c1[nH]c2ccccc2s1`, in assay [1], the Potency entry was “inactive”.
On to `CC(C(=O)O)c1ccc2c(c1)[nH]c1ccc(Cl)cc12` (stereo not given), for which the call in assay [2] was inactive. The Potency entry in assay [1] was “inactive”.
As to `N=C(N)N`, the Potency result in assay [1] was “inactive”.
In the case of `COc1cc(NC(C)CCCN)c2ncccc2c1` (stereo not given), the Potency in assay [1] is 39.8 µM (active).
With `NC(=O)C(c1ccccc1)(c1ccccc1)[C@@H]1CCN(CCc2ccc3c(c2)CCO3)C1`, the compound was classed as inactive in assay [2]. The Potency entry in assay [1] was “inactive”.
In the case of `C=CCCCCCCCCC(=O)O`, the result in assay [2] was inactive. Moreover, the Potency entry in assay [1] was “inactive”.
`O=C(O)c1cc(O)c(O)c(O)c1`: the Potency result in assay [1] is “inactive”.
On to `O=C(/C=C/c1ccccc1)NCCO`, for which the compound was classed as inactive in assay [2]. In addition, in assay [1], the Potency entry was “inactive”.
Take `Clc1ccccc1-c1nc(-c2ccncc2)no1`: the Potency result in assay [1] is “inactive”.
The same measure, in the same setting: as for `O=C(O)c1ccccc1Nc1cccc(C(F)(F)F)c1`, the entry is “inactive”.
The same measure, in the same setting: in the case of `CN(C)c1ccc(C(=C2C=CC(=[N+](C)C)C=C2)c2ccccc2)cc1` it was 50.1 µM (active).
On to `Cc1ccc(O)c(-n2nc3ccccc3n2)c1`, for which the outcome in assay [2] was inactive. Moreover, the Potency entry in assay [1] was “inactive”.
`C=C(Nc1ccc(OCC)cc1)Nc1ccc(OCC)cc1`: in assay [2], the compound was classed as inactive. The Potency result in assay [1] was “inactive”.
